# Measured values as given in PubChem BioAssay (NCI).
# The panel holds about 83,000 compounds, 20% with a hit somewhere; the sample as a whole holds those more often.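 Compound tested at a single concentration for 48 hours in 96-well plates; a percent growth value below 10 was scored as active.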 The source made the active and inactive calls.
# Test system: TK-10 renal
# Assay: NCI-60 one-dose screen, 48 h (100 = growth as untreated, 0 = no growth, -100 = all killed)
# Conditions: 10 µM unless noted
row,Compound,growth
1,O=C1C(Br)=CC2C1C1C3CCC3C2(Br)C12OCCO2 (centres undefined),28.8% (inactive)
2,CC1(C)NC(=S)NC1=O,112% (inactive)
3,CCCCCCCCCCC1OC(C)CC(C)O1 (centres undefined),100% (inactive)
4,O=C1C=C(OCC=C(C(F)(F)F)C(F)(F)F)c2ccccc2C1=O,53.5% (inactive)
5,CCOC1=C(Cl)C(=O)C(OCC)=C(Cl)C1=O,104% (inactive)
6,O=C(NCCO)C(F)(F)F,102% (inactive)
7,Oc1ccc(Br)cc1/C=N/NC(=S)NC12CC3CC(CC(C3)C1)C2,27.9% (inactive)
8,COc1cc(N2C(=O)C=CC2=O)ccc1N1C(=O)C=CC1=O,86.4% (inactive)
9,c1cc[c]([Bi]([c]2ccccc2)[c]2ccccc2)cc1,94.6% (inactive)
10,O=C(CN1C(=O)NC(c2ccccc2)(c2ccccc2)C1=O)c1ccc(N2CCCC2)cc1,98.4% (inactive)
11,CC(O)CN(CCO)CCN(CCO)CC(C)O (centres undefined),103% (inactive)
12,CNc1ccc(Nc2ccc(S(=O)(=O)O)cc2)c2c1C(=O)c1ccccc1C2=O,126% (inactive)
13,Cc1ccc(S(=O)(=O)NC(CCC(=O)Nc2ccccc2)C(=O)Nc2ccccc2)cc1 (centres undefined),-12.9% (active)
14,COC1(OC)N=C(N)C2(C#N)C3(C(=O)Nc4ccccc43)C12C#N (centres undefined),98% (inactive)
15,Cn1c2ccccc2c2ccccc21,97.5% (inactive)
16,Oc1ccc([S+](c2ccc(O)cc2)c2ccc(O)cc2)cc1,115% (inactive)
17,Nc1cc(N)c2nc(-c3ccccc3)c(NCCc3ccc(Cl)c(Cl)c3)nc2c1,-92.5% (active)
18,COC(=O)Nc1nc2ccc(C(=O)c3ccccc3N(C)C3COC3)cc2[nH]1,59.5% (inactive)
19,CCOP1(=O)CC(C)=C(Cl)C(P(=O)(O)O)C1 (centres undefined),117% (inactive)
20,CCCCCCCCC1OC1CCCCCCCC(=O)O (centres undefined),104% (inactive)
21,CC(O)CN(CC(C)O)N(CC(C)O)CC(C)O (centres undefined),99.3% (inactive)

# Test system: ACHN renal
# Assay: as above
# Conditions: 10 µM unless noted
row,Compound,growth
1,CC(C)(CNC1CCCCC1)OC(=O)c1ccccc1,108% (inactive)
2,COC(=O)c1ccc2[nH]c(O)c(C(=Nc3ccc(N(C)C(=O)CN4CCN(C)CC4)cc3)c3ccc4c(c3)OCO4)c2c1,8.02% (active)
3,O=C(/C=C\c1ccc(NCc2ccc(C(=O)O)cc2)cc1)CCl,93.3% (inactive)
4,CCCCCCC(C)N(CC(C)(C)O)C(=O)c1ccc([N+](=O)[O-])cc1 (centres undefined),107% (inactive)
5,C=CN(C)S(C)(=O)=O,39.5% (inactive)
6,CCCCCCC(C(=O)OCC)(C(=O)OCC)C1CCCCCC1,101% (inactive)
7,CCOC(=O)NC1=NCC(C)(C)S1,107% (inactive)
8,Cc1ccc2c(c1)C(=O)CCS2,107% (inactive)
9,S=C(N/N=C/c1cc(Cl)cc(Cl)c1)NC12CC3CC(CC(C3)C1)C2,4.44% (active)
10,COC(=O)C(N)CC(C)C (centres undefined),97.4% (inactive)
11,O=C(Nc1ccc(Cl)c(Cl)c1)O/N=C\c1c(Cl)ccc([N+](=O)[O-])c1Cl,-59.5% (active)
12,O=C(/C=C/c1ccc(Cl)cc1)c1ccc(Cl)cc1,109% (inactive)
13,O=C(Nc1cccc(Cn2c(=O)[nH]c3ccc(Oc4ncccn4)cc3c2=O)c1)c1cccc(F)c1,80.9% (inactive)
14,CC(=O)c1ccc2c(c1)c1ccccc1n2C,110% (inactive)
15,CCC(C)CC(N)O (centres undefined),106% (inactive)
16,COc1cc2ncnc(-n3ncc4cc(NC(=O)Nc5ccccc5)ccc43)c2cc1OC,17.1% (inactive)
17,O=C(O)CS(=O)c1ccc(Cl)cc1 (centres undefined),95.2% (inactive)
18,O=C1C(=O)c2ccccc2C(O)=C1CCCc1ccc(Oc2ccccc2)cc1,59.4% (inactive)
19,O=C1C(Br)=CC2C1C1C3CCC3C2(Br)C12OCCO2 (centres undefined),32.5% (inactive)
20,CC1(C)NC(=S)NC1=O,109% (inactive)
21,CCCCCCCCCCC1OC(C)CC(C)O1 (centres undefined),97.8% (inactive)
22,O=C1C=C(OCC=C(C(F)(F)F)C(F)(F)F)c2ccccc2C1=O,1.45% (active)
23,CCOC1=C(Cl)C(=O)C(OCC)=C(Cl)C1=O,106% (inactive)
24,O=C(NCCO)C(F)(F)F,101% (inactive)
25,Oc1ccc(Br)cc1/C=N/NC(=S)NC12CC3CC(CC(C3)C1)C2,2.67% (active)
26,COc1cc(N2C(=O)C=CC2=O)ccc1N1C(=O)C=CC1=O,96.6% (inactive)
27,c1cc[c]([Bi]([c]2ccccc2)[c]2ccccc2)cc1,105% (inactive)
28,O=C(CN1C(=O)NC(c2ccccc2)(c2ccccc2)C1=O)c1ccc(N2CCCC2)cc1,89.9% (inactive)
